Pol beta inh-1: inhibitors of human DNA polymerase beta; Potency, µM (doses to about 114 µM), for the others: at the top dose activity change, negative = inhibition, hits mostly inhibitors; P06746; Pol beta primer extension/strand displacement, fluorescence kinetic; AID 485314; 1.3% of 340,000 active; further: potency means the concentration at half of the fitted maximal effect; on the % scale 0 is the no-effect control and ±100 the full control effect
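Homogeneous kinetic assay of primer extension and strand displacement by 10 nM Pol beta, preincubated 15 min at room temperature with compound before 50 nM substrate (final) was added. Read at 0 and 10 min; four-parameter Hill fit.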
FEN1 inh-1: blocks human flap endonuclease 1; P39748; Recombinant FEN1 flap cleavage, fluorescence, 15 min; Potency, µM (top dose mostly 114 µM), for the others: top-dose activity change, negative = inhibition, usual class: inhibitors; 0.35% of 390,000 active; AID 588795; further: potency means the concentration at half of the fitted maximal effect; on the % scale 0 is the no-effect control and ±100 the full control effect; nearly all actives have a fitted effect of over 65% in size
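Compounds are tested as a concentration series against 10 nM FEN1; after a 15 min room-temperature preincubation, 50 nM substrate starts cleavage, with plate reads at 0 and 15 min. Normalized responses are fitted by a Hill equation.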
POLI inh: blocks human DNA polymerase iota activity. Q9UNA4. Pol iota fluorescent replication assay, 10 min. Potency, µM (series often up to 115 µM), inactives show at the top dose activity, negative = inhibition, actives largely listed as inhibitors. 1% of 390,000 active. AID 588590; further: potency means the concentration at half of the fitted maximal effect
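Pol iota at 10 nM preincubated 15 min with compounds at room temperature; reaction started with fluorescent substrate, 50 nM final. Fluorescence read kinetically at 0 and 10 min; buffer-only wells as negative control.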
Pol kappa inh-1: DNA polymerase kappa (human) inhibition | 0.53% of 400,000 active | purified Pol kappa, fluorescent DNA synthesis assay, 10 min | Q9UBT6 | AID 588579 | Potency, µM (doses to about 107 µM), without a hit: at the highest dose activity, negative = inhibition, actives largely listed as inhibitors; further: potency means the concentration at half of the fitted maximal effect; on the % scale 0 is the no-effect control and ±100 the full control effect
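10 nM Pol kappa preincubated 15 min at room temperature with compounds, then reaction started with substrate at 50 nM final. Fluorescence read kinetically at 0 and 10 min; buffer-only wells served as negative control.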
WRN helicase inh: inhibitors of human WRN helicase | Q14191 | WRN helicase unwinding, fluorescent forked duplex, kinetic | Potency, µM (top dose mostly 114 µM), inactives show top-dose activity change, negative = inhibition, most hits filed as inhibitors | 0.46% of 360,000 active; further: potency means the concentration at half of the fitted maximal effect; on the % scale 0 is the no-effect control and ±100 the full control effect; nearly all actives have a fitted effect of over 55% in size
Target sequence (Q14191 whole entry, looked up): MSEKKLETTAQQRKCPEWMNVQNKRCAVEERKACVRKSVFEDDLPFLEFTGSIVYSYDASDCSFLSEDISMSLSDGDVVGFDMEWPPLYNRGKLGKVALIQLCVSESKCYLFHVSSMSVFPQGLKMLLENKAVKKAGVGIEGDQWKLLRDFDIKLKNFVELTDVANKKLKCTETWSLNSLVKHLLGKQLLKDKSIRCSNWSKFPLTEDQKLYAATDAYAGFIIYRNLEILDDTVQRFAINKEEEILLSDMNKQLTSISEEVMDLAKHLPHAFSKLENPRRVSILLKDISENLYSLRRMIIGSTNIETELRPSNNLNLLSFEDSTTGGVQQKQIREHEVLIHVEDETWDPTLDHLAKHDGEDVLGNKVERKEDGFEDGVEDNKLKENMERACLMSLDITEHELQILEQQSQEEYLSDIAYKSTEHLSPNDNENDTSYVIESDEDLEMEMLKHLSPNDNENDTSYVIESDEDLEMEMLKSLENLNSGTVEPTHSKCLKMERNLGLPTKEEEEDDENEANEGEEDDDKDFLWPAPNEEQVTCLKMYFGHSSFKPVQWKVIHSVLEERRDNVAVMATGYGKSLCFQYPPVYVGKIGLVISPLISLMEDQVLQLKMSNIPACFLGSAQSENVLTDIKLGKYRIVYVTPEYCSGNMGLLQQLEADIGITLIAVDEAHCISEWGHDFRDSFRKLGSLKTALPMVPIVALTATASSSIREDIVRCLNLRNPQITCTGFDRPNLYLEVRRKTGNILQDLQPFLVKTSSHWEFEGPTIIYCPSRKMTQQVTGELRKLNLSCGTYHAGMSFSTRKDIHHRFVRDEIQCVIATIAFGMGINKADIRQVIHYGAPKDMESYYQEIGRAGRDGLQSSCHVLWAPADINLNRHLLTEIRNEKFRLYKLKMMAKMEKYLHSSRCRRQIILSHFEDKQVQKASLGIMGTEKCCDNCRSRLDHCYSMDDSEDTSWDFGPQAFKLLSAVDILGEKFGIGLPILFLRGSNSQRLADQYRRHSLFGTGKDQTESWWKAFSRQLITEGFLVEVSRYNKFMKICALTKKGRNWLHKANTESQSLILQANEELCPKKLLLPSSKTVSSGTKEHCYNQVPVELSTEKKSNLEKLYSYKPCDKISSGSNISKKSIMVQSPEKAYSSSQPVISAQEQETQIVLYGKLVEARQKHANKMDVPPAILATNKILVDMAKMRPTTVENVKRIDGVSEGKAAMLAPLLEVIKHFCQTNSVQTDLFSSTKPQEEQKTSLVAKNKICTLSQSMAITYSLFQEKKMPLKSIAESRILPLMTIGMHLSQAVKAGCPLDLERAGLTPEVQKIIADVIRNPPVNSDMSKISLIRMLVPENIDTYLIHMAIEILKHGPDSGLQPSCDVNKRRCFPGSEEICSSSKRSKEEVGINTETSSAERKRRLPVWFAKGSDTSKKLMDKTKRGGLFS
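Screening of the MLSMR collection measured strand separation of a quenched forked DNA duplex (100 nM) by 20 nM WRN with 2 mM ATP, all final. Compounds were preincubated with enzyme 15 min at room temperature.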
Pol eta inh-1: blocks human DNA polymerase eta activity; recombinant Pol eta, fluorescent DNA replication assay; Potency, µM (series often up to 114 µM), for the others: top-dose activity change, negative = inhibition, actives largely listed as inhibitors; 1.2% of 390,000 active; further: potency means the concentration at half of the fitted maximal effect; on the % scale 0 is the no-effect control and ±100 the full control effect
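Pol eta (10 nM) was preincubated with compounds for 15 min at room temperature, after which fluorescent replication substrate (50 nM final) was added to start the reaction. Fluorescence was read kinetically at 0 and 10 min.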
Pol beta inh-2: Human Pol beta inhibitor hit validation. Pol beta primer extension/strand displacement, fluorescence kinetic. Potency, µM, most hits filed as inhibitors. 87% of 250 active. shares compounds with Pol beta inh-1; calls by dose curve; further: potency means the concentration at half of the fitted maximal effect
Klenow counter: counter-screen for DNA polymerase beta inhibitors: Klenow fragment inhibition; 250 tested, under 10 active; activity change, negative = inhibition, % at 57.1 µM; shares compounds with Pol beta inh-1; Klenow exo- polymerase counter-screen, fluorescent DNA substrate; AID 540300
HIV RT counter: inhibits HIV-1 reverse transcriptase in counter-screen; HIV-1 RT polymerase activity, counter-screen; 250 tested, under 10 active; activity % (negative = inhibition, positive = activation), % at 57.1 µM; shares compounds with Pol beta inh-1
POLB valid: DNA polymerase beta inhibition, radiolabeled validation. shares compounds with Pol beta inh-1. radiolabeled primer extension gel assay, phosphorimager. AID 540325. 91% of 110 active. inhibition, % at 10 µM;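 active means inhibition at 10 µM of 30% or more; inconclusive means no clear call, values can overlap the other calls; inactive means inhibition at 10 µM under 30%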
Pol iota confirm: Confirm cherry-picked inhibitors of human polymerase iota. Pol iota primer extension, TAMRA/BHQ fluorescence. 77% of 1,500 active. shares compounds with Pol kappa inh-1. Potency, µM, most hits filed as inhibitors; further: potency means the concentration at half of the fitted maximal effect
Pol kappa inh-2: Pol kappa (human) inhibition, cherry-pick confirmation. Potency, µM, most hits filed as inhibitors. 76% of 920 active. purified Pol-kappa, fluorescent strand-displacement substrate. shares compounds with Pol eta inh-1; further: potency means the concentration at half of the fitted maximal effect
Pol eta inh-2: confirmation of human DNA polymerase eta inhibitors; Pol eta primer extension, TAMRA/BHQ fluorescence, 10 min; AID 720502; 64% of 2,600 active; shares compounds with Pol eta inh-1; Potency, µM, usual class: inhibitors; further: potency means the concentration at half of the fitted maximal effect
FEN1 inh-2: confirmation of human FEN1 inhibitors | shares compounds with FEN1 inh-1 | FEN1 flap cleavage, TAMRA/BHQ2 fluorogenic DNA substrate | Potency, µM, usual class: inhibitors | 79% of 880 active | AID 720498; further: potency means the concentration at half of the fitted maximal effect; nearly all actives have a fitted effect of over 60% in size
* marks the source's active call; other numbers are inactive results; ? = inconclusive; . = no result given; [ ] = dose if it differs, or a comment. Most compounds without a hit are left out; they make up all but 2.4% or so of the library. Unless noted, the call rests on the fitted dose curve; in most records, active means well fitted curve in the direction sought with a large enough effect; inconclusive means small, poorly fitted or top-dose-only effect, or another doubt; inactive means no such curve, though single readings can be large; an effect the other way counts as inactive or inconclusive.

SMILES | Pol beta inh-1 | FEN1 inh-1 | POLI inh | Pol kappa inh-1 | WRN helicase inh | Pol eta inh-1 | Pol beta inh-2 | Klenow counter | HIV RT counter | Pol iota confirm | Pol eta inh-2 | others
Cc1oc(C(=O)O)cc1COc1cccc2cccnc12 | 10µM* | ? | 10µM* | ? | ? | 8.9µM* | 16* | -23 | 2 | 67* | ?
CN(CC(=O)NC(=O)NCc1ccco1)Cc1nc2ccccc2c(=O)[nH]1 | 20µM* | -20% | 25µM* | ? | ? | ? | 35* | -26 | 37 | 60* | ? | POLB valid=83*
COc1ccc(NC(=O)Cn2ncc(Cl)c(Cl)c2=O)cc1S(=O)(=O)N1CCOCC1 | 10µM* | -19% | 20µM* | 45µM* | ? | 7.1µM* | 32* | -6 | ? | 67* | 76* | POLB valid=98*
CCOc1ccc(C(=O)Nc2ccc3nc(Nc4cccc(C(F)(F)F)c4)cc(C)c3c2)cc1OCC | -23% | -3% | 25% | -9% | . | -27% | . | . | . | . | .
Oc1ccccc1-c1cc(-c2ccco2)[nH]n1 | 0% | -12% | ? | -7% | -14% | -6% | . | . | . | . | .
CCc1noc(C)c1C(=O)OC(C)C(=O)c1c(C)[nH]c2ccccc12 (stereo not drawn) | . | -18% | -20% | -2% | -10% | -15% | . | . | . | . | .
O=C(Nc1ccc2nc(SCC(=O)N3CCCC3)sc2c1)c1cccc(F)c1 | -23% | -5% | 18% | 4% | . | -9% | . | . | . | . | .
Cc1c(NS(=O)(=O)c2cccc(C(=O)NCc3ccc(Cl)cc3)c2)c(=O)n(-c2ccccc2)n1C | ? | -8% | 15% | -11% | -2% | -2% | . | . | . | . | .
N#CC1=C(N)N2C(=C(C#N)C1c1ccc(Br)cc1)Nc1ccccc12 (stereo not drawn) | 13µM* | -4% | ? | -40% | -6%[11.6 µM] | 56µM* | 16* | -28 | 39 | ? | .
Cc1cccc(OCc2nc(C#N)c(NCc3ccccc3Cl)o2)c1 | -14% | 2% | -25% | -12% | . | -25% | . | . | . | . | .
CC(=O)c1ccc(NC(=O)CSc2ccsc2[N+](=O)[O-])cc1 | 5.6µM* | -4% | ? | ? | ? | 11µM* | 22* | -29 | 18 | 42* | ? | POLB valid=99*;Pol kappa inh-2=38*
CCCCN(C)CCNC(=O)C1CCN(c2nc3ccc(CC)cc3s2)CC1 | 16% | -5% | -4% | -6% | . | . | . | . | . | . | .
CN(C)c1ccc(C=C2SC(=S)NC2=O)cc1 | . | -34% | ? | -22% | ? | ? | . | . | . | . | . | FEN1 inh-2=?
Cc1cc(/C=C2\C(=N)N3N=C(c4ccco4)SC3=NC2=O)c(C)n1Cc1ccccc1 | 10µM* | ? | 20µM* | 50µM* | ? | 22µM* | 14* | -11 | -13 | . | 43* | Pol kappa inh-2=17*;FEN1 inh-2=?
CC1CCCCC1NC(=O)COC(=O)c1c2c(nc3ccccc13)/C(=C/c1ccco1)CC2 (stereo not drawn) | 11µM* | ? | 3.5µM* | 10µM* | ? | 8.9µM* | 18* | -27 | -5 | 34* | 21*
CCOc1ccc(-n2c(SCC(=O)N3CCc4ccccc43)nnc2-c2c[nH]c3ccccc23)cc1 | 1µM* | 2% | ? | 0% | -24%[11.6 µM] | 5.6µM* | 1.4* | -10 | 26 | 30* | 76*
Cc1c(O)cc2c(c1O)C(=O)CC(c1ccc(O)cc1)O2 (stereo not drawn) | 1.3µM* | ? | ? | 14µM* | -8%[11.6 µM] | 8.9µM* | 5* | -20 | 27 | . | ?
CNc1ccc2c3c(cccc13)C(=O)N(C)C2=O | -25% | ? | ? | -1% | ? | -31% | . | . | . | . | . | FEN1 inh-2=?
Cc1cc(C)n(-c2nc(Nc3ccccc3)nc(-n3nc(C)cc3C)n2)n1 | 10µM* | -5% | -1% | -3% | ? | ? | ? | -37 | 23 | . | ?
CCc1ccc(NC(=O)Cn2nnc(C(=O)NCCc3ccccc3)c2N)cc1 | -1% | 15% | -11% | -11% | . | -19% | . | . | . | . | .
c1ccc2c(Nc3nc(-c4ccncc4)nc4ccccc34)cccc2c1 | 27% | 3% | 12% | 0% | -12% | -11% | . | . | . | . | .
CC[C@H](C)N(C)C(=O)c1cc2ccccc2c(-c2ccccc2Cl)n1 | . | . | . | -8%[19.4 µM] | . | . | . | . | . | . | .
CCCC(C)NC(=O)Cc1ccc(S(=O)(=O)N2CCOCC2)s1 (stereo not drawn) | . | 10% | 32% | 19% | 4% | -8% | . | . | . | . | .
Oc1ccccc1C=NC1=NN(c2cccc(C(F)(F)F)c2)CC1 | -18% | 4% | 29% | -11% | 9% | -20% | . | . | . | . | .
COC(=O)c1ccc([C@@H]2Nc3c(OC)ccc(C)c3[C@@H]3C=CC[C@@H]32)cc1 | -25% | 10% | ? | -9% | . | -1% | . | . | . | . | .
Cc1nnc(NC(=O)COc2ccc3c(C)cc(=O)oc3c2)s1 | 20µM* | 12% | ? | -23% | ? | 10µM* | 22* | 3 | -4 | 60* | 76* | POLB valid=96*
Cn1c(SCC(=O)Nc2ccc3nc(SCC(=O)N4CCCC4)sc3c2)nnc1-c1ccccc1 | 7.1µM* | -24% | ? | 79µM* | ? | 14µM* | 13* | -8 | 19 | 75* | .

Screening results: PubChem BioAssay, National Center for Advancing Translational Sciences (NCATS)
